Laboratory results published in PubChem BioAssay.
The source made the active and inactive calls. Cut-off read from the data, not from the text of the source: active = fold change permeability below about 0.7 or above about 1.3; inactive = in between.

Assay: compounds altering in vitro BBB leakiness – cell-based, FITC-avidin fluorescence, HTS, primary screen (AID 1963498); note: test concentration not given here
Conditions: brain endothelial barrier, actives lie on both sides

Fold change permeability, active:
O=c1c(O)c(-c2cc(O)c(O)c(O)c2)oc2cc(O)cc(O)c12 0.7
Cc1cc(CN2CCN(c3c(Br)cnc4nc(-c5ccc(N6CCN(C)CC6)cc5)[nH]c34)CC2)no1 1.4
CCCOc1ccccc1-c1nc2n[nH]nc2c(=O)[nH]1 1.9
O=c1[nH]ccc2c(O)cccc12 2.2
N#CC(=C(/N)Sc1ccccc1N)/C(C#N)=C(\N)Sc1ccccc1N 1.6
CSc1c(C)c(SC)n2ccncc12 1.3
C[C@H](Cc1ccccc1)Nc1ncnc2c1ncn2[C@@H]1O[C@H](CO)[C@H](O)C1O (some centres undefined) 1.3
Nc1ncnc2c1c(-c1ccc(Oc3ccccc3)cc1)cn2C1CCCC1 1.6
Nc1nc2ccc(Cl)cc2c2nc(-c3ccco3)nn12 1.3
COc1ccc(/C=C/C(=O)Nc2ccccc2C(=O)O)cc1OC 1.4
O=C1/C(=C/c2cccs2)CC/C1=C\c1cccs1 1.6
CC#CCOC(=O)c1c(C)nc2sc3c(c2c1N)CCC(O)C3 (centres undefined) 1.9

Fold change permeability, inactive:
CN(C)C(=O)Oc1cccc([N+](C)(C)C)c1 0.8
Nc1ncn([C@@H]2O[C@H](CO)[C@@H](O)[C@H]2O)c(=O)n1 1.1
COc1ccc(S(=O)(=O)Nc2nc(-c3cccc([N+](=O)[O-])c3)cs2)cc1OC 0.9
NC1(C(=O)O)CCc2cc(C(=O)O)ccc21 (centres undefined) 1.1
Cc1ccc(=O)n(-c2ccccc2)c1 1
O=C(O)C1(C(=O)O)CCC1.[NH2-].[NH2-].[Pt+2] 0.8
CC(=O)N[C@H](C(=O)O)C(C)(C)SN=O 0.9
CC(=O)/C(C)=N/O 1
O=C(O)CN(CCN(CC(=O)O)CC(=O)O)CCN(CC(=O)O)CC(=O)O 1
COc1cc([C@@H]2c3cc4c(cc3[C@@H](O[C@@H]3O[C@@H]5CO[C@@H](C)O[C@H]5[C@H](O)[C@H]3O)[C@H]3COC(=O)[C@H]23)OCO4)cc(OC)c1O 0.9
COc1ccccc1N1CCN(CCN(C(=O)c2ccc(F)cc2)c2ccccn2)CC1 0.8
NC(=NCc1ccccc1)NC(=O)c1nc(Cl)c(N)nc1N 1
NC1C=CC=C(C(=O)O)C1 (centres undefined) 0.9
CN1CCN(CCCN2c3ccccc3Sc3ccc(C(F)(F)F)cc32)CC1 1.2
Nc1ncnc2c1ncn2C1CCCC1 0.9
CCCC(CCC)C(=O)OC1CC2CCC(C1)[N+]2(C)C (centres undefined) 0.9
Cc1ccc(N(CC2=NCCN2)c2cccc(O)c2)cc1 1.1
C=CC[C@H](N)C(=O)O 1
O=c1cc(-c2cccc3c2Sc2ccccc2S3)oc(N2CCOCC2)c1 1
Nc1nc(N)c2nc(CNc3ccc(C(=O)N[C@@H](CCC(=O)O)C(=O)O)cc3)cnc2n1 0.9
Cn1c(=O)c2c(ncn2CC2OCCO2)n(C)c1=O 1
Nc1ncnc2c1ncn2C1CCCO1 (centres undefined) 1
Fc1ccc(-c2ccc(Nc3nc(Cl)nc(Cl)n3)cc2)cc1 0.9
N[C@@H](Cc1ccc(F)cc1)C(=O)O 0.8
NS(=O)(=O)c1cc2c(cc1Cl)NC=NS2(=O)=O 0.9
Nc1nc2[nH]cc(CCc3ccc(C(=O)N[C@@H](CCC(=O)O)C(=O)O)cc3)c2c(=O)[nH]1 0.9
CN1CCc2cc(Cl)c(O)cc2[C@@H](c2ccccc2)C1 0.9
